Outcome and AC50 data for seven compounds are collected here from PubChem BioAssay (EPA / NIEHS).

Details in all cases: mRNA level, 48 h; actives raise or lower the signal
Read-out in experiment [1]: Cytochrome P450 4A22 (Homo sapiens) (UniProt Q5TCH4)
Nature of the experiment: LTEA_HepaRG_CYP4A22: Life Technologies and Expression Analysis (LTEA) Assay for Cytochrome P450 4A22 (CYP4A22) using HepaRG (AID 2283495). Put shortly:
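Concentration-response (8 points, max 100 uM, 0.5% DMSO) in human HepaRG liver cells after 48 h exposure. CYP4A22 mRNA by TaqMan qRT-PCR with housekeeping-gene normalization.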

Read-out in experiment [2]: Cytochrome P450 7A1 (Homo sapiens) (UniProt P22680)
Nature of the experiment: LTEA_HepaRG_CYP7A1: Life Technologies and Expression Analysis (LTEA) Assay for Cytochrome P450 7A1 (CYP7A1) using HepaRG (AID 2283496). Put shortly:
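Using 0.5% DMSO as vehicle and baseline, chemicals were tested in duplicate over an 8-point range from 100 uM on HepaRG cells for 48 h; qRT-PCR signals were normalised to ACTB, GAPDH and POLR2A.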

Read-out in experiment [3]: Glutathione S-Transferase (GSTA2), GSTA2 (gene 2939)
Nature of the experiment: LTEA_HepaRG_GSTA2: Life Technologies and Expression Analysis (LTEA) Assay for Glutathione S-Transferase (GSTA2) using HepaRG (AID 2283497). Put shortly: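 GSTA2 transcript levels came from Fluidigm TaqMan qRT-PCR normalized to three housekeeping genes, fitted in both directions against DMSO. HepaRG cultures received chemicals for 48 h in serum-free induction medium (0.5% DMSO), 8 half-log concentrations up to 100 uM, duplicate.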

Read-out in experiment [4]: Glutamate-cysteine ligase catalytic (GCLC), GCLC (gene 2729)
Nature of the experiment: LTEA_HepaRG_GCLC: Life Technologies and Expression Analysis (LTEA) Assay for Glutamate-cysteine ligase catalytic (GCLC) using HepaRG (AID 2283498). Put shortly:
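Expression by TaqMan qRT-PCR, normalized to three housekeeping genes (ACTB, GAPDH, POLR2A), with up- or down-regulation fitted against DMSO. HepaRG cells dosed in duplicate for 48 h with 8 half-log concentrations up to 100 uM, vehicle 0.5% DMSO.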

Read-out in experiment [5]: Glutamate-cysteine ligase regulatory (GCLM), GCLM (gene 2730)
The experiment is described as follows: LTEA_HepaRG_GCLM: Life Technologies and Expression Analysis (LTEA) Assay for Glutamate-cysteine ligase regulatory (GCLM) using HepaRG (AID 2283500). In short, it runs like this:
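In this multiplexed HepaRG gene-expression assay, GCLM mRNA change after 48 h treatment (8 concentrations, max 100 uM) was scored against DMSO by bidirectional curve fitting.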

Read-out in experiment [6]: Glutathione S-transferase M3 (GSTM3), GSTM3 (gene 2947)
The experiment is described as follows: LTEA_HepaRG_GSTM3: Life Technologies and Expression Analysis (LTEA) Assay for Glutathione S-transferase M3 (GSTM3) using HepaRG (AID 2283501). In short, it runs like this:
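Expression of GSTM3 is determined by qRT-PCR in human liver HepaRG cells treated 48 h with an 8-point half-log range from 100 uM in 0.5% DMSO.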

Read-out in experiment [7]: Heat shock 70 kDa protein 1 (HSPA1A), gene 3303
The experiment is described as follows: LTEA_HepaRG_HSPA1A: Life Technologies and Expression Analysis (LTEA) Assay for Heat shock 70 kDa protein 1 (HSPA1A) using HepaRG (AID 2283502). In short, it runs like this: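 An oxidative-stress marker readout: HepaRG cells treated 48 h in duplicate with an eight-point series (highest 100 uM) had HSPA1A mRNA quantified by TaqMan qRT-PCR. Activity was fitted in both directions using 0.5% DMSO as baseline.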

Read-out in experiment [8]: Hypoxia-inducible factor 1-alpha (Homo sapiens) (UniProt Q16665)
Nature of the experiment: LTEA_HepaRG_HIF1A: Life Technologies and Expression Analysis (LTEA) Assay for Hypoxia-inducible factor 1 (HIF1A) Trancription factor using HepaRG (AID 2283503).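 Note: HIF1A transcript by TaqMan qRT-PCR normalized to ACTB GAPDH and POLR2A.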 In short, it runs like this:
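Gain- or loss-of-signal HIF1A mRNA changes are fitted against a DMSO baseline. HepaRG cultures receive eight concentrations, highest 100 uM, for 48 h in serum-free induction medium with 0.5% DMSO.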

Read-out in experiment [9]: 3-Hydroxy-3-Methylglutaryl-CoA Synthase 2 (HMGCS2), HMGCS2 (gene 3158)
Nature of the experiment: LTEA_HepaRG_HMGCS2: Life Technologies and Expression Analysis (LTEA) Assay for 3-Hydroxy-3-Methylglutaryl-CoA Synthase 2 (HMGCS2) using HepaRG (AID 2283504). Put shortly:
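This steatosis marker was read as HMGCS2 mRNA change in HepaRG cells treated 48 h with up to 100 uM chemical. Normalisation used housekeeping genes; activity in either direction was fitted relative to 0.5% DMSO vehicle.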

Read-out in experiment [10]: HGF (gene 3082)
The experiment is described as follows: LTEA_HepaRG_HGF: Life Technologies and Expression Analysis (LTEA) Assay for Hepatocyte Growth Facto (HGF) using HepaRG (AID 2283505). Put shortly:
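Using HepaRG monolayers kept in 0.5% DMSO, chemicals were tested in duplicate over eight half-log concentrations from 100 uM for 48 h. Endpoint: HGF mRNA change relative to DMSO, normalized to ACTB/GAPDH/POLR2A.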

Read-out in experiment [11]: Insulin Like Growth Factor 1 (IGF1), IGF1 (gene 3479)
The experiment is described as follows: LTEA_HepaRG_IGF1: Life Technologies and Expression Analysis (LTEA) Assay for Insulin Like Growth Factor 1 (IGF1) using HepaRG (AID 2283506). Put shortly:
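Endpoint: IGF1 mRNA change by qRT-PCR, housekeeping-normalized, fitted bidirectionally relative to 0.5% DMSO vehicle. Human HepaRG cells were treated 48 h in serum-free induction medium, eight half-log concentrations topping at 100 uM.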

Read-out in experiment [12]: Intercellular Adhesion Molecule 1 (ICAM1), ICAM1 (gene 3383)
Nature of the experiment: LTEA_HepaRG_ICAM1: Life Technologies and Expression Analysis (LTEA) Assay for Intercellular Adhesion Molecule 1 (ICAM1) using HepaRG (AID 2283507). Put shortly:
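Using the human liver line HepaRG, compounds are tested in duplicate over 48 h at concentrations up to 100 uM. Expression is determined by TaqMan qRT-PCR, normalized to endogenous controls, and analysed relative to 0.5% DMSO vehicle.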

Read-out in experiment [13]: Insulin-like growth factor-binding protein 1 (IGFBP1), IGFBP1 (gene 3484)
Nature of the experiment: LTEA_HepaRG_IGFBP1: Life Technologies and Expression Analysis (LTEA) Assay for Insulin-like growth factor-binding protein 1 (IGFBP1) using HepaRG (AID 2283508). Put shortly:
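HepaRG, 48 h, 8 conc. (max 100 uM, half-log), duplicates, 0.5% DMSO. Readout: TaqMan qRT-PCR, ACTB/GAPDH/POLR2A normalisation. Fit: bidirectional vs DMSO.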

Read-out in experiment [14]: Interleukin 6 Receptor (IL6R), IL6R (gene 3570)
Nature of the experiment: LTEA_HepaRG_IL6R: Life Technologies and Expression Analysis (LTEA) Assay for Interleukin 6 Receptor (IL6R) using HepaRG (AID 2283510).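 For AC50: differentiated human HepaRG liver cells in serum-free induction medium.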 Put shortly: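 In this HepaRG screen, test chemicals act on cells for 48 h at up to 100 uM (eight half-log points, duplicate wells). IL6R expression is quantified by qRT-PCR after normalization to ACTB, GAPDH and POLR2A, with DMSO as baseline.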

Read-out in experiment [15]: Potassium channel subfamily K member 1 (KCNK1), KCNK1 (gene 3775)
Nature of the experiment: LTEA_HepaRG_KCNK1: Life Technologies and Expression Analysis (LTEA) Assay for Potassium channel subfamily K member 1 (KCNK1) using HepaRG (AID 2283511). Put shortly:
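KCNK1 transcript measured by TaqMan qRT-PCR against three housekeeping genes, after HepaRG cells were treated 48 h with eight half-log concentrations (top 100 uM, 0.5% DMSO). Curves fitted bidirectionally relative to vehicle.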

Read-out in experiment [16]: Keratin 19 (KRT19), KRT19 (gene 3880)
The experiment is described as follows: LTEA_HepaRG_KRT19: Life Technologies and Expression Analysis (LTEA) Assay for Keratin 19 (KRT19) using HepaRG (AID 2283512). Put shortly: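 Readout is qRT-PCR of KRT19 mRNA, normalized to ACTB, GAPDH and POLR2A, from HepaRG cells treated 48 h with eight-point half-log dilutions topping at 100 uM. Activity in either direction is scored relative to 0.5% DMSO vehicle.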

Read-out in experiment [17]: JUN Transcription Factor, JUN (gene 3725)
Nature of the experiment: LTEA_HepaRG_JUN: Life Technologies and Expression Analysis (LTEA) Assay for JUN Transcription Factor using HepaRG (AID 2283513). In short, it runs like this:
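Gene-expression endpoint: JUN mRNA (qRT-PCR, normalized to three reference genes) in HepaRG cultures treated 48 h with chemicals, duplicate wells, 100 uM maximum with half-log dilutions; bidirectional fitting relative to 0.5% DMSO.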

Read-out in experiment [18]: Lipase C (LIPC), LIPC (gene 3990)
The experiment is described as follows: LTEA_HepaRG_LIPC: Life Technologies and Expression Analysis (LTEA) Assay for Lipase C (LIPC) using HepaRG (AID 2283514). Put shortly:
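LIPC expression was quantified by qRT-PCR against three housekeeping genes (ACTB, GAPDH, POLR2A). Differentiated human HepaRG cells received eight half-log doses (top 100 uM, 0.5% DMSO) in duplicate for 48 h; fitting bidirectional relative to DMSO.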

Read-out in experiment [19]: growth arrest and DNA damage 45 (GADD45G), GADD45G (gene 10912)
Nature of the experiment: LTEA_HepaRG_GADD45G: Life Technologies and Expression Analysis (LTEA) Assay for growth arrest and DNA damage 45 (GADD45G) using HepaRG (AID 2283499). Put shortly:
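Concentration-response in HepaRG: 48 h dosing, 0.5% DMSO, highest level 100 uM. GADD45G expression by qRT-PCR, normalised to endogenous controls; bidirectional fit to DMSO.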

Read-out in experiment [20]: Interleukin 6 (IL6), IL6 (gene 3569)
Nature of the experiment: LTEA_HepaRG_IL6: Life Technologies and Expression Analysis (LTEA) Assay for Interleukin 6 (IL6) using HepaRG (AID 2283509). In short, it runs like this:
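Transcript levels, normalized to three housekeeping genes, were quantified by qRT-PCR after 48 h chemical treatment of HepaRG cells. Eight-point half-log series from 100 uM in 0.5% DMSO, duplicates. Fitted both directions against DMSO baseline.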

Calls of active or inactive are those of the source. Rule for the calls: active = hit-call score of the fitted dose curve at least 0.9, where 1 is the maximum; inactive = score below 0.9.

Sequence of Hypoxia-inducible factor 1-alpha (Homo sapiens) (Q16665 whole entry, looked up): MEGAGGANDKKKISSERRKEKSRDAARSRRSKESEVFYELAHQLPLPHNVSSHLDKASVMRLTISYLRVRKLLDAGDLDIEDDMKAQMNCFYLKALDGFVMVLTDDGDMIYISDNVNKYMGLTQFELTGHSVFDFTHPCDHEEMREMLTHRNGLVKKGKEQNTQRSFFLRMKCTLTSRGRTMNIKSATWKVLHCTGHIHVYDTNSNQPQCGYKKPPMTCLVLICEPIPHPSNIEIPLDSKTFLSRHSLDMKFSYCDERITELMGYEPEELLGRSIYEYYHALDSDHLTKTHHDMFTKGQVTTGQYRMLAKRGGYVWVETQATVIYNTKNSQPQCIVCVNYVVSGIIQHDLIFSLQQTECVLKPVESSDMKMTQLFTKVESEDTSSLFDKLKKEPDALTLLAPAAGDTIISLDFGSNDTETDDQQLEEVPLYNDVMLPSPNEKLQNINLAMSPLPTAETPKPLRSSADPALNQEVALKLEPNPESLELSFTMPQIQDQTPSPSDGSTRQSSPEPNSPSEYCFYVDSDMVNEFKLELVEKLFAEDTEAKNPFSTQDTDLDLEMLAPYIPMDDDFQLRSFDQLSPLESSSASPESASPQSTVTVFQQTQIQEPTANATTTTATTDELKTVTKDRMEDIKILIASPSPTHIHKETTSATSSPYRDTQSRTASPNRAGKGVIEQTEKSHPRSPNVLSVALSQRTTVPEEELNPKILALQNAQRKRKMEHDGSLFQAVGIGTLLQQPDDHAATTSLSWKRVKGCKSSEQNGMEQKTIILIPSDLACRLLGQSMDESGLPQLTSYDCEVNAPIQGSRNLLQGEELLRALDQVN

In the case of `CCCCCCCCCC(=O)O`, the outcome in experiment [1], in experiment [2], in [3], in experiment [4], in [5] and in [6] was inactive. The call in experiment [7], in experiment [8], in experiment [9], in experiment [10], in [11] and in experiment [12] was inactive. Further, the result in experiment [13], in [14], in [15], in [16], in [17] and in experiment [18] was inactive.
The term AC50 denotes the concentration giving half of the maximal activity seen. Take `Cc1cc2c(cc1C(F)(F)F)N(C(=O)Nc1ccc(Oc3cccnc3C)nc1)CC2`: the AC50 in [1] is 29.6 µM (active); in experiment [2], 46 µM (active); in experiment [3], 26 µM (active); in [4] it was 60.7 µM (active); in experiment [7] it was 80.9 µM (active); in experiment [8], 11.3 µM (active). The AC50 in experiment [9] was 29.2 µM (active); in [18] it was 46 µM (active). The compound was called inactive in experiment [19], in [5], in [11], in experiment [12], in experiment [13] and in [14]. Also, the compound was classed as inactive in experiment [16] and in [17].
`CC(O)CC(C)(C)O` (centres undefined): the compound was classed as inactive in experiment [1], in experiment [2], in experiment [3], in experiment [4], in experiment [19] and in experiment [5]. Besides, the compound was classed as inactive in experiment [7], in experiment [8], in experiment [9], in experiment [11], in experiment [12] and in experiment [13]. In addition, the compound was called inactive in experiment [20], in experiment [14], in experiment [16], in [17] and in experiment [18].
As to `CC[C@H](NC(=O)c1cc(F)ccc1NS(=O)(=O)c1cccc2cccnc12)c1ccccc1`, the AC50 in experiment [1] is 22.8 µM (active); in experiment [2], 33.8 µM (active); in experiment [3], 80 µM (active); in [4], 47.8 µM (active); in experiment [7] it was 12.2 µM (active); in experiment [9], 37.6 µM (active). Moreover, the values for the AC50 in experiment [11], in experiment [14] and in [18] were 12.4 µM (active), 38.6 µM (active) and 20.1 µM (active), respectively. Moreover, the outcome in [5], in experiment [6], in experiment [8], in experiment [10], in [12] and in [13] was inactive. Further, the result in experiment [15], in experiment [16] and in [17] was inactive.
`CCCCCCCCCCCO`: the compound was classed as inactive in experiment [1], in [2], in experiment [3], in experiment [4], in experiment [19] and in experiment [5]. The compound was classed as inactive in experiment [7], in [8], in experiment [9], in [10], in [11] and in experiment [12]. The compound was classed as inactive in [13], in [14], in experiment [16], in experiment [17] and in experiment [18].
For `O=C=NCCCCCCN=C=O`, the result in experiment [1], in [2], in experiment [3], in [4], in experiment [19] and in [5] was inactive. In addition, the call in experiment [6], in experiment [7], in experiment [8], in [9], in experiment [11] and in experiment [12] was inactive. Also, the compound was called inactive in experiment [13], in experiment [14], in experiment [16], in experiment [17] and in experiment [18].
In the case of `CCCCCCCC[Si](OCC)(OCC)OCC`, the result in experiment [1], in [2], in experiment [3], in [4], in experiment [19] and in experiment [5] was inactive. Moreover, the result in [7], in [8], in experiment [9], in experiment [11], in experiment [12] and in [13] was inactive. Besides, the outcome in experiment [14], in experiment [16], in experiment [17] and in experiment [18] was inactive.
